Measurements: ChEMBL document CHEMBL3988442, “University of Dundee, Small-Polar-MMV Screening Library” (2021)
For some assays here: Results with a measured potency or affinity are listed apart.

How the values were obtained:
Design in all cases: scale not given: direction of the effect not stated beside the values
[1] = target: Protein translocase subunit SecA (Escherichia coli (strain K12)) (UniProt P10408); assay: Assay to Identify E. coli SecA ATPase Inhibitors; assay type: functional; conditions: 30 µM
[2] = target: T1, Ubiquitin-activating enzyme e1, putative (Leishmania donovani (strain BPK282A1)) (UniProt E9BSI1); assay: Leishmania donovani Ubiquitin Activating Enzyme (LdE1); assay type: functional; conditions: 30 µM
T1 sequence (whole entry): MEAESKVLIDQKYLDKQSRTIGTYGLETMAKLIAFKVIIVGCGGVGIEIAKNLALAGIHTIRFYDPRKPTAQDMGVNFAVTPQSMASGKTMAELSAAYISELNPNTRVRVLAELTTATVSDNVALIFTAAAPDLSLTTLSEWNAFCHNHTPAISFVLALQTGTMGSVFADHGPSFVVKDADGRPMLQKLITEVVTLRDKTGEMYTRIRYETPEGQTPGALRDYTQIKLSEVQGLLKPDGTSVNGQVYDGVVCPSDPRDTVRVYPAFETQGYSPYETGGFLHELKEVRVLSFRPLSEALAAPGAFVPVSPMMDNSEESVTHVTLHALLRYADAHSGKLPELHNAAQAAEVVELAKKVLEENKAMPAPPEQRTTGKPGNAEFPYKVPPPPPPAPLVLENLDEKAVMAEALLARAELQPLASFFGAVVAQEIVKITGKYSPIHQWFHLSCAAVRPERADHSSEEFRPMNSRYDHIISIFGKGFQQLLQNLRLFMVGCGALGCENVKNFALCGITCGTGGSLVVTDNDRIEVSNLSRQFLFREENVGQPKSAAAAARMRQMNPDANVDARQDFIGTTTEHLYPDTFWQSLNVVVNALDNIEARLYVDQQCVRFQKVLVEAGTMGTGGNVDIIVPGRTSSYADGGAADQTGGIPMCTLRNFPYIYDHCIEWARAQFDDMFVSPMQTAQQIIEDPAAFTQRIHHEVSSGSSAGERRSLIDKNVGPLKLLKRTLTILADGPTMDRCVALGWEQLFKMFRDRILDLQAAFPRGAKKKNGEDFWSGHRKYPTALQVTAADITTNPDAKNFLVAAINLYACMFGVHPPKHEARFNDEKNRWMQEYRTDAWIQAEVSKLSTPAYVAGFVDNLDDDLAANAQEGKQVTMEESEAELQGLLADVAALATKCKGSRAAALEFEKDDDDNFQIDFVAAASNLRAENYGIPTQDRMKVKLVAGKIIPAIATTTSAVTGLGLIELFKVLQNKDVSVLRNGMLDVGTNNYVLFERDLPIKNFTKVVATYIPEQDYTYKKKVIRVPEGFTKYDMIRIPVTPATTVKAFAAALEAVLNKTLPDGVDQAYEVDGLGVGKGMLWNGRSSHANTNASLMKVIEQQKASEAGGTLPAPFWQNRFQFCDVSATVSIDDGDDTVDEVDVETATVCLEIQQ

[3] = target: AMP-activated protein kinase, AMPK (Homo sapiens) (UniProt P54646+O43741+P54619+Q9UGJ0+Q9Y478+Q13131+Q9UGI9); assay: AMP-dependent Kinase enzyme assay. An in vitro enzyme assay that detects ADP turnover that is directly proportional to AMPK activity. This uses naive AMPK that is activated during the assay with MK-8722; assay type: functional; conditions: 30 µM
[4] = target: Sialic acid-binding Ig-like lectin 9 (Homo sapiens) (UniProt Q9Y336); assay: Hs-Siglec9 ALPHAscreen SOP 20170721; conditions: 10 µM
Trypanosoma cruzi = assay: Trypanosoma cruzi phosphomannomutase and mannose-1-phosphate guanylyltransferase assay; assay type: functional; conditions: 10 µM
[5] = target: T2, Arginase-2, mitochondrial (Homo sapiens) (UniProt P78540); assay: in vitro enzyme assay to detect the production of urea directly proportional to the activity of Arginase II; assay type: functional; conditions: 33.3 µM; also: in the data most compounds retested in dose-response had high values
T2 sequence (whole entry): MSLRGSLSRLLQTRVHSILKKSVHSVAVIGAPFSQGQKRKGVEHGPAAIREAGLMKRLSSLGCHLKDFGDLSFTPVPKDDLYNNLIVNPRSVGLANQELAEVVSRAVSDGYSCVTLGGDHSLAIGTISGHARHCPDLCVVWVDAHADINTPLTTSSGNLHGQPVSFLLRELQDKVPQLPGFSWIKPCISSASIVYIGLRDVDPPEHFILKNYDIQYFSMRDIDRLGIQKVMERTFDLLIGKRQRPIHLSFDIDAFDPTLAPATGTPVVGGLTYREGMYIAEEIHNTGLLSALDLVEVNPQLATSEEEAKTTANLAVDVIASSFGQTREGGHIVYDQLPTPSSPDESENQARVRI

[6] = target: T3, Proteasome subunit beta (Trypanosoma cruzi) (UniProt O96673); assay: Trypanosoma cruzi proteasome chymotrypsin-like activity (TcProtChymo) assay.; also: in the data most compounds retested in dose-response had high values; assay type: functional; conditions: 9.37 µM
T3 sequence (whole entry): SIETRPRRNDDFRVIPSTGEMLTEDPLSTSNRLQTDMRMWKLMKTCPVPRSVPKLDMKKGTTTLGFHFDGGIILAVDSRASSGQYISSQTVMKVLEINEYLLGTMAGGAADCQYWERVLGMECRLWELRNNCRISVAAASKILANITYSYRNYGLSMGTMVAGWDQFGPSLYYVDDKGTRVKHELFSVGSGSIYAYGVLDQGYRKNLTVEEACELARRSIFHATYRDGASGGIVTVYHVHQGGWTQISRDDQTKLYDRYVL

Homo sapiens = organism: Homo sapiens; assay: To identify inhibition of the IFN signalling (Jak-Stat) pathway via expression of an eGFP reporter gene under the control of an IFN-stimulated response element (ISRE) containing MxA promoter.; assay type: functional; conditions: 30 µM
[7] = target: T4, Tyrosyl-tRNA synthetase, putative (Trypanosoma cruzi (strain CL Brener)) (UniProt Q4DSP6); assay: Trypanosoma cruzi tyrosyl tRNA synthetase (TcYRS) _High Tyrosine SOP; assay type: functional; conditions: 30 µM; also: in the data most compounds retested in dose-response had high values
T4 sequence (whole entry): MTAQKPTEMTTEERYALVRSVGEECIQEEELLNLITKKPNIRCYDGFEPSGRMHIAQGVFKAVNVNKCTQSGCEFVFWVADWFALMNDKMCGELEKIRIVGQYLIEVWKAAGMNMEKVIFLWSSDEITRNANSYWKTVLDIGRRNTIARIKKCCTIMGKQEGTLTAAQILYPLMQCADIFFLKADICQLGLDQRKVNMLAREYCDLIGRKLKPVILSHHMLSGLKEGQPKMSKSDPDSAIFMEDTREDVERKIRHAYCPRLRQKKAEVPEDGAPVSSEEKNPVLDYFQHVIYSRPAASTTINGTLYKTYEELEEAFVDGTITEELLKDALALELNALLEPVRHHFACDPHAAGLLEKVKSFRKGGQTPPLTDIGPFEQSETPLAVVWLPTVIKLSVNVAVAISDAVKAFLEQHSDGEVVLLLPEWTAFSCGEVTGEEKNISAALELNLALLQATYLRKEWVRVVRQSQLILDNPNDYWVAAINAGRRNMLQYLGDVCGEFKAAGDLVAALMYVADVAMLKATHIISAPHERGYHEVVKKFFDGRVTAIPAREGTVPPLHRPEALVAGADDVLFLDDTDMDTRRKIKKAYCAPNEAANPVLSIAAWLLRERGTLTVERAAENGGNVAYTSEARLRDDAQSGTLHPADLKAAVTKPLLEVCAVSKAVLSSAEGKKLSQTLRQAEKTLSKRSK

[8] = target: T4, Tyrosyl-tRNA synthetase, putative (Trypanosoma cruzi (strain CL Brener)); assay: Trypanosoma cruzi tyrosyl tRNA synthetase (TcYRS) SOP; assay type: functional; conditions: 30 µM
[9] = target: Chromo domain-containing protein 1 (Saccharomyces cerevisiae (strain ATCC 204508 / S288c) (Baker's yeast)) (UniProt P32657); assay: ScCHD-1 Enzyme Inhibition Assay; assay type: functional; conditions: 30 µM; also: in the data most compounds retested in dose-response had high values
Chain of Chromo domain-containing protein 1 (Saccharomyces cerevisiae (strain ATCC 204508 / S288c) (Baker's yeast)) (P32657 whole entry, the tested form may be a part): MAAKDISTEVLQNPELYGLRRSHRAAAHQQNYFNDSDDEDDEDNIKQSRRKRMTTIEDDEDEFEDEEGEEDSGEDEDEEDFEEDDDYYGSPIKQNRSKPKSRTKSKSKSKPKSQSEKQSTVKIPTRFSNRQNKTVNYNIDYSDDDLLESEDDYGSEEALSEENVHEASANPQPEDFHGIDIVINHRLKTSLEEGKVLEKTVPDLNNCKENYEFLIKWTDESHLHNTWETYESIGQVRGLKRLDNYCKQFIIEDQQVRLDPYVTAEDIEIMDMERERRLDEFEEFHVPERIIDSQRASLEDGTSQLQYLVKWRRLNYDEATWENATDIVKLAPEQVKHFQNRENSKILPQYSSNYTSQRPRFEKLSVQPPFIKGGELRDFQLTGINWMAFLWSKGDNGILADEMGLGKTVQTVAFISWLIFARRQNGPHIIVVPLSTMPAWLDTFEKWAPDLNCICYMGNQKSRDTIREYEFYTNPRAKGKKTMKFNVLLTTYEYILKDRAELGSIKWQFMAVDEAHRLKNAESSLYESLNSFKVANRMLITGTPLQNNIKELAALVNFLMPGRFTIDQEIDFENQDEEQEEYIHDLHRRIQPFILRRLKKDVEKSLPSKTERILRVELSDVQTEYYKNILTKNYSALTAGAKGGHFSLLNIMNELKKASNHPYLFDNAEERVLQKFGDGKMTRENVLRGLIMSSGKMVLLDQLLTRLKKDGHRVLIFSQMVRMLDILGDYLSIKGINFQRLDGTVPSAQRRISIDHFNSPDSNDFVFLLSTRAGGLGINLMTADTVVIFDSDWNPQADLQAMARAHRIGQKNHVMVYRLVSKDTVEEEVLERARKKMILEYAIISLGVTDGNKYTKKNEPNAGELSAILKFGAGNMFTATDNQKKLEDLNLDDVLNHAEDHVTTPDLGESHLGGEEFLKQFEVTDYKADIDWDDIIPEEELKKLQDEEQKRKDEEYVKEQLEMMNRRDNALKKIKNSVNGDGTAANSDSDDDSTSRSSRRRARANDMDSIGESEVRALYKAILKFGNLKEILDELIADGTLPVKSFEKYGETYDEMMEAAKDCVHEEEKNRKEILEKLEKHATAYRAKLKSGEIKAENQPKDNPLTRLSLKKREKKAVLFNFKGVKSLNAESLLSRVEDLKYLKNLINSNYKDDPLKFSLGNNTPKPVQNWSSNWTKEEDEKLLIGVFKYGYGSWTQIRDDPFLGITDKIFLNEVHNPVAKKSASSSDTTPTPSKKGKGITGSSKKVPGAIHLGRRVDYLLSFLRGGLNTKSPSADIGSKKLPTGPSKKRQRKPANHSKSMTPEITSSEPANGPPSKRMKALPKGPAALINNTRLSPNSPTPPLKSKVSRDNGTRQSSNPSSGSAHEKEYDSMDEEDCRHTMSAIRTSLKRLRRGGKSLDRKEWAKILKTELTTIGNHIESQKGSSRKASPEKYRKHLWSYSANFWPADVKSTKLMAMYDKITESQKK

Chain of Sialic acid-binding Ig-like lectin 9 (Homo sapiens) (Q9Y336 whole entry): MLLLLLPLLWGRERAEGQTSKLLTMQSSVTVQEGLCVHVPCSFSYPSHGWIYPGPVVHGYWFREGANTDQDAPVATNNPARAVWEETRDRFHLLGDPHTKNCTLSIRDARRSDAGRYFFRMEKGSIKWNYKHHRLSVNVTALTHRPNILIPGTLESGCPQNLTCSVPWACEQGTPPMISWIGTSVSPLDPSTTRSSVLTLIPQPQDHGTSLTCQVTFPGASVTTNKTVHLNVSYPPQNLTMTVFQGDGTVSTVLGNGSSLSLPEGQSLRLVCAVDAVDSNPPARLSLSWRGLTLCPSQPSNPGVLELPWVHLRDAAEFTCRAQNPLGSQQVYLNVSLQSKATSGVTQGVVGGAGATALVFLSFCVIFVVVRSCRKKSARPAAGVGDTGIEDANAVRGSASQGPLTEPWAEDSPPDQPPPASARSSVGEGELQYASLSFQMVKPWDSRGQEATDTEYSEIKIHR
Chain of Protein translocase subunit SecA (Escherichia coli (strain K12)) (P10408 whole entry): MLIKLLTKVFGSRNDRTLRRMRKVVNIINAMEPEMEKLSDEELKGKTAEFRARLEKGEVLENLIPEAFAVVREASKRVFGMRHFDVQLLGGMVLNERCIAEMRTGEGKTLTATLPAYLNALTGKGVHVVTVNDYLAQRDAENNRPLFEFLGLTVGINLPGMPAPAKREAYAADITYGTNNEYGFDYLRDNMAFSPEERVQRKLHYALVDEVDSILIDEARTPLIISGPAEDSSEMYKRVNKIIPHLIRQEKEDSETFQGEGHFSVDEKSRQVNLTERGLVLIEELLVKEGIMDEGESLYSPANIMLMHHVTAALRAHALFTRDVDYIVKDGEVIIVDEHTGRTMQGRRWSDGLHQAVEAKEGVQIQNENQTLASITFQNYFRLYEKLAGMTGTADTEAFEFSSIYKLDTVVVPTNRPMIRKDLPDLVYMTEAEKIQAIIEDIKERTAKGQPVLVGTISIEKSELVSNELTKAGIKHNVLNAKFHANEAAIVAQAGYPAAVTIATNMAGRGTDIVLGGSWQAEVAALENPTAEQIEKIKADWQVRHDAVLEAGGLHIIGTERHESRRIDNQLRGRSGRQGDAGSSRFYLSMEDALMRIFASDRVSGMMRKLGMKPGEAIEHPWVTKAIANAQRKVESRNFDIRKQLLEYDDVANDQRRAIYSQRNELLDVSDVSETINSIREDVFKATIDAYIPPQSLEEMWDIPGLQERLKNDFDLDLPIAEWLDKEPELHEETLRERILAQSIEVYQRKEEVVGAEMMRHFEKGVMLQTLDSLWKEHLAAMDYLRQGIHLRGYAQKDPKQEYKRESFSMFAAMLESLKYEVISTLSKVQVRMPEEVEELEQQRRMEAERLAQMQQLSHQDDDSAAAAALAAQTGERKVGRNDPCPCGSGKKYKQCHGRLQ

| Compound | Percent Effect [1] | Percent Effect [2] | Percent Effect [3] | Percent Effect [4] | Percent Effect (Trypanosoma cruzi) | Percent Effect [5] | Percent Effect [6] | Percent Effect (Homo sapiens) | Percent Effect [7] | Percent Effect [8] | Percent Effect [9] |
| --- | --- | --- | --- | --- | --- | --- | --- | --- | --- | --- | --- |
| CNc1cc2c(nn1)CCN(C(=O)c1cc(F)cc(F)c1)C2 | -4.7% | 10.4% | 2.19% | 3.45% | 2.84% | -3.16% | 6.06% | 3.72% | 6.67% | 9.41% | -21.1% |
| COCC(=O)NC1CC2(CCN(Cc3ccco3)CC2)c2ccccc21 (stereo not given) | -1.45% | 2.7% | -1.83% | 3.44% | -7.92% | 2.23% | 24.2% | 4.53% | 2.16% | 5.13% | -3.97% |
| Cc1cnn(CCNCc2csc(C)n2)c1 | -1.46% | -5.33% | -1.53% | -3.7% | -0.876% | -2.6% | 7.5% | 1.61% | 3.83% | 6.17% | 0.841% |
| CC(C)NC(=O)N1CCC2(COCc3cnc(-c4cccnc4)nc32)C1 (stereo not given) | -3.55% | 2.7% | 6.5% | 0.534% | -6.94% | 4.78% | 12% | 6.17% | 1.08% | 5.13% | 2.74% |
| Cc1ccc(-c2nc(CN3CCc4nn(C)c(=O)cc4C3)no2)cc1 | -1.55% | -24.3% | 7.36% | -4.73% | 5.75% | 2.81% | -12.8% | 2.86% | -0.493% | -1.24% | -4.17% |
| Cc1ccc(CN2C[C@@H]3COC[C@@H](NS(C)(=O)=O)[C@@H]3C2)o1 | -1.26% | 2.67% | -0.569% | -2.48% | 8.69% | -54.7% | 12.5% | -3.72% | 1.04% | 17.5% | -8.24% |
| Cc1cc(CN2CCOCS2(=O)=O)ccc1F | 2.12% | 5.41% | -2.01% | 3.16% | -5.21% | 4.29% | 16.4% | 9.21% | 4.76% | 4.88% | -2.56% |
| COc1cccc(C2CCCN2C(=O)c2cc3c([nH]c2=O)CCC3)c1 (stereo not given) | -1.17% | 5.41% | 0.0672% | -4.05% | 1.17% | 25% | 16% | 5.64% | 7.92% | 6.1% | -6.8% |
| CC(C)Oc1cccc(C(O)CNC(=O)CCc2ccncc2)c1 (stereo not given) | -3.24% | -5.48% | 2.43% | 13.4% | -3.97% | -7.58% | 3.85% | 0.683% | 1.04% | 3.7% | 5.03% |
| COc1cc(CCC(C)O)c(OC)c2c1OCO2 (stereo not given) | -5.08% | -1.33% | -4.24% | -3.72% | -4.13% | -6.51% | 11.5% | -0.862% | -1.06% | 0% | -6.82% |
